Reference: PubChem BioAssay (NCI)
The panel holds about 79,000 compounds, 15% with a hit somewhere; the sample as a whole holds those more often. A number with no mark means an inactive call. Activity calls are given as the source filed them. Cut-off read from the data, not from the text of the source: active = growth inhibition above about 70%; inactive = the rest.

Assay: NCI Yeast Anticancer Drug Screen. Data for the bub3 strain (AID 167)
Details: S. cerevisiae bub3 mutant strain, at 50.0 µM, stronger effect = higher value
In short: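 Whole-cell yeast assay. The mutant strain was incubated with compounds, and growth inhibition was determined by comparison with vehicle-treated cells.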

Compound	growth inhibition
CSc1nc(=O)cc(N)n1C	-7.2%
CCOC(=O)C(NC(=O)Cc1ccccc1)C(=O)OCC	14.9%
COc1ccc(C(=O)C(CN(C)C)CN(C)C)cc1OC	-11.7%
CS(=O)(=O)/C=C/c1ccccc1	-2.1%
Clc1ccc2sc3c(c2c1)CCNC3	-26%
CCS(=O)(=O)c1ccc(NC(=O)OC2CCCCCC2)cc1	12.3%
CC(C)c1ccc(C(O)C2CC2)cc1 (stereo not given)	-19.6%
Nc1ccc(C(=O)CC(=O)c2cccc([N+](=O)[O-])c2)cc1	27.4%
CC(C)(Cc1ccc(Cl)cc1)NC(N)=O	-44.1%
CSc1ccc(NC(=O)Nc2ccc(Cl)cc2C(=O)c2ccccc2)cc1	88.5% (active)
Cc1nc2c(cc1C(=O)N/N=C/c1ccc([N+](=O)[O-])cc1)c(=O)n(C)c(=O)n2C	-50.9%
CC#Cc1c(C#CC)c(OC)c2c(c1OC)C(=O)c1ccccc1C2=O	-8.2%
CN(C)c1ccc(/C=N\NC(=S)Nc2ccc3cn[nH]c3c2)cc1	23.3%
CNc1nc2c(s1)c1c(O)c3c(O)c(C)c4c(c32)C(=O)C(C)(O/C=C/C(OC)C(C)C(OC(C)=O)C(C)C(O)C(C)C(O)C(C)/C=C/C=C(/C)C(=O)N1)O4 (stereo not given)	21.2%
Nc1nc2ccc([N+](=O)[O-])cc2s1	-12.8%
O=S(Nc1ccc(Br)cc1)c1ccccc1 (stereo not given)	3.4%
O=C(CNC(=O)C(CO)NC(=O)OCc1ccccc1)OCc1ccccc1 (stereo not given)	-0.1%
Fc1ccc(-c2ccc(Br)cc2)cc1	17%
CCNC(=O)CCN(C(=O)O)S(=O)(=O)c1ccc(NC(=O)c2ccccc2)cc1	-8.7%
COc1cc(NCc2c(O)ccc3ccccc23)c2ncccc2c1	7.75%

Compound	growth inhibition
O=C(CS(=O)(=O)Cc1ccccc1)N1CCOCC1	-3%
O=C(/C=C/c1ccc(O)cc1)c1cc(O)cc(O)c1	-4.1%
CNC(=O)/C(=C\c1ccccc1)NC(C)=O	17.9%
c1ccc(SCc2ccc3c(c2)OCO3)cc1	18.8%
CNc1ccc(C(=O)O)cc1C(F)(F)F	-32.6%
O=c1[nH]cnc2c1ncn2C1CCC(CO)O1 (stereo not given)	1.85%
CC(C)C1=CC2=CCC3C(C)(COC(=O)CSC(C)(C)C)CCCC3(C)C2CC1 (stereo not given)	-1.9%
N#CC(CC(=O)c1ccccc1)c1ccccc1Cl (stereo not given)	40.4%
c1ccc(C2=NCCc3cc4c(cc32)OCO4)cc1	13.2%
COc1ccc(CC(N)C(=O)N2CCCCC2)cc1 (stereo not given)	8.4%
COc1cc(-c2nnc3n2NC=C(C(=O)O)S3)cc(OC)c1OC	28.2%
CC(=O)O[C@]12CCCCCC1C1(O)C(O)CCCC[C@H]12 (stereo not given in full)	-10.3%
COC(=O)c1ccccc1C1CN=NC12Cc1c(C)ccc(C)c1C2=O (stereo not given)	3.55%
CC/C=N/Nc1cn[nH]c(=O)c1Cl	-7.75%
C=C1C(=O)OC2CCC3OC(C)(C)OC3C12 (stereo not given)	31.9%
CCC1N=C(N)N=C(N)N1c1ccc(Cl)c(Cl)c1 (stereo not given)	10.7%
CCCCn1c2nc(=O)n(C)c(=O)c-2cc2ccccc21	17.8%
COc1ccc([N+](=O)[O-])c(C(OC(C)=O)OC(C)=O)c1OC(C)=O	1.15%
CCCCCCCCCCC1SCC(=O)N1c1nncs1 (stereo not given)	4.2%
CC(=O)Nc1nc2ncc(CN(C(C)=O)c3ccc(C(=O)O)cc3)nc2c(=O)[nH]1	-21.1%

Assay: NCI Yeast Anticancer Drug Screen. Data for the mlh1 rad18 strain (AID 175)
Details: S. cerevisiae mlh1 rad18 strain growth inhibition; at 50.0 µM; stronger effect = higher value
In short: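 Read-out is yeast growth inhibition, calculated against vehicle-only controls. The compound was applied to a strain engineered with DNA damage repair alterations.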

Compound	growth inhibition
CSc1nc(=O)cc(N)n1C	7.9%
CCOC(=O)C(NC(=O)Cc1ccccc1)C(=O)OCC	-17.9%
COc1ccc(C(=O)C(CN(C)C)CN(C)C)cc1OC	-18.4%
CS(=O)(=O)/C=C/c1ccccc1	0.75%
Clc1ccc2sc3c(c2c1)CCNC3	13.6%
CCS(=O)(=O)c1ccc(NC(=O)OC2CCCCCC2)cc1	7.8%
CC(C)c1ccc(C(O)C2CC2)cc1 (stereo not given)	-11.6%
Nc1ccc(C(=O)CC(=O)c2cccc([N+](=O)[O-])c2)cc1	2.1%
CC(C)(Cc1ccc(Cl)cc1)NC(N)=O	-31.8%
CSc1ccc(NC(=O)Nc2ccc(Cl)cc2C(=O)c2ccccc2)cc1	97.8% (active)
Cc1nc2c(cc1C(=O)N/N=C/c1ccc([N+](=O)[O-])cc1)c(=O)n(C)c(=O)n2C	18.1%
CC#Cc1c(C#CC)c(OC)c2c(c1OC)C(=O)c1ccccc1C2=O	-25.1%
CN(C)c1ccc(/C=N\NC(=S)Nc2ccc3cn[nH]c3c2)cc1	-9.5%
CNc1nc2c(s1)c1c(O)c3c(O)c(C)c4c(c32)C(=O)C(C)(O/C=C/C(OC)C(C)C(OC(C)=O)C(C)C(O)C(C)C(O)C(C)/C=C/C=C(/C)C(=O)N1)O4 (stereo not given)	20.5%
Nc1nc2ccc([N+](=O)[O-])cc2s1	-8.1%
O=S(Nc1ccc(Br)cc1)c1ccccc1 (stereo not given)	1.55%
O=C(CNC(=O)C(CO)NC(=O)OCc1ccccc1)OCc1ccccc1 (stereo not given)	4.35%
Fc1ccc(-c2ccc(Br)cc2)cc1	-3.65%
CCNC(=O)CCN(C(=O)O)S(=O)(=O)c1ccc(NC(=O)c2ccccc2)cc1	-13.9%
COc1cc(NCc2c(O)ccc3ccccc23)c2ncccc2c1	62.8%

Compound	growth inhibition
O=C(CS(=O)(=O)Cc1ccccc1)N1CCOCC1	-27.5%
O=C(/C=C/c1ccc(O)cc1)c1cc(O)cc(O)c1	13.8%
CNC(=O)/C(=C\c1ccccc1)NC(C)=O	-25.1%
c1ccc(SCc2ccc3c(c2)OCO3)cc1	16.8%
CNc1ccc(C(=O)O)cc1C(F)(F)F	8.85%
O=c1[nH]cnc2c1ncn2C1CCC(CO)O1 (stereo not given)	-8.85%
CC(C)C1=CC2=CCC3C(C)(COC(=O)CSC(C)(C)C)CCCC3(C)C2CC1 (stereo not given)	20.2%
N#CC(CC(=O)c1ccccc1)c1ccccc1Cl (stereo not given)	22%
c1ccc(C2=NCCc3cc4c(cc32)OCO4)cc1	9.4%
COc1ccc(CC(N)C(=O)N2CCCCC2)cc1 (stereo not given)	6.75%
COc1cc(-c2nnc3n2NC=C(C(=O)O)S3)cc(OC)c1OC	21.8%
CC(=O)O[C@]12CCCCCC1C1(O)C(O)CCCC[C@H]12 (stereo not given in full)	-16.4%
COC(=O)c1ccccc1C1CN=NC12Cc1c(C)ccc(C)c1C2=O (stereo not given)	29.9%
CC/C=N/Nc1cn[nH]c(=O)c1Cl	-14.9%
C=C1C(=O)OC2CCC3OC(C)(C)OC3C12 (stereo not given)	10.6%
CCC1N=C(N)N=C(N)N1c1ccc(Cl)c(Cl)c1 (stereo not given)	37.8%
CCCCn1c2nc(=O)n(C)c(=O)c-2cc2ccccc21	34.7%
COc1ccc([N+](=O)[O-])c(C(OC(C)=O)OC(C)=O)c1OC(C)=O	-9.4%
CCCCCCCCCCC1SCC(=O)N1c1nncs1 (stereo not given)	4.25%
CC(=O)Nc1nc2ncc(CN(C(C)=O)c3ccc(C(=O)O)cc3)nc2c(=O)[nH]1	-10.2%
